“And” between values parts separate entries of the source, which are not always exact repeats. Equal values may be shown once. About 79,000 compounds went through this panel and 15% of them were active in at least one assay; those are over-represented in the sample as a whole. Some compounds were tested as several samples or in several runs, with calls that do not always agree. The source made the active and inactive calls. Cut-off read from the data, not from the text of the source: active = growth inhibition above about 70%; inactive = the rest.
Assays:
[1] = NCI Yeast Anticancer Drug Screen. Data for the rad52 strain (AID 147);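 note: 0% = growth of vehicle-treated control cultures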; conditions: S. cerevisiae rad52 mutant growth inhibition, stronger effect = higher value
Method in brief: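 Vehicle-treated cultures served as the reference for growth inhibition of compound-exposed yeast bearing a DNA repair mutation.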

[2] = NCI Yeast Anticancer Drug Screen. Data for the wt1 strain (AID 149);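 note: 0% = growth of vehicle-treated wt1 cultures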; conditions: S. cerevisiae wt1 strain (SPY 50644) growth inhibition, stronger effect = higher value
Method in brief: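 Readout: yeast growth inhibition, normalised to vehicle controls, in the wt1 strain exposed to test compounds.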

[3] = NCI Yeast Anticancer Drug Screen. Data for the rad50EPP+ strain (AID 151);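 note: 0% = growth of vehicle-treated control cultures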; conditions: S. cerevisiae rad50 mutant strain, stronger effect = higher value
Method in brief: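 In this screen, rad50EPP+ yeast were exposed to compounds. Growth inhibition was scored against vehicle-treated controls.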

[4] = NCI Yeast Anticancer Drug Screen. Data for the mgt1 strain (AID 153); conditions: S. cerevisiae mgt1 mutant growth inhibition, stronger effect = higher value
Method in brief: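 mgt1 strain exposed; growth vs vehicle control recorded as inhibition.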

[5] = NCI Yeast Anticancer Drug Screen. Data for the rad50 strain (AID 155);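 note: 0% = growth of vehicle-only cultures of the same strain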; conditions: S. cerevisiae rad50 strain growth inhibition, stronger effect = higher value
Method in brief: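 Compounds were tested on a yeast strain with an engineered DNA damage repair alteration; the reported value is growth inhibition normalised to vehicle treatment.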

[6] = NCI Yeast Anticancer Drug Screen. Data for the mec2-1 strain (AID 157); conditions: S. cerevisiae mec2-1 strain, stronger effect = higher value
Method in brief: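 Vehicle-treated cultures served as reference for growth inhibition of compound-exposed mec2-1 yeast.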

[7] = NCI Yeast Anticancer Drug Screen. Data for the rad14 strain (AID 159);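 note: 0% = growth of vehicle-treated control cultures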; conditions: S. cerevisiae rad14 strain growth inhibition, stronger effect = higher value
Method in brief: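 Compound-treated yeast with a defined DNA-repair lesion; growth inhibition normalised to vehicle-treated cultures.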

[8] = NCI Yeast Anticancer Drug Screen. Data for the sgs1 mgt1 strain (AID 161);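 note: 0% = growth of cultures given vehicle only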; conditions: S. cerevisiae sgs1 mgt1 strain, stronger effect = higher value
Method in brief: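 Inhibition of yeast growth, normalised to vehicle-treated controls, is reported for a strain bearing genetic alterations in DNA damage repair.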

[9] = NCI Yeast Anticancer Drug Screen. Data for the CLN2oe strain (AID 163);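 note: 0% = growth of vehicle-only control cultures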; conditions: S. cerevisiae CLN2oe strain, stronger effect = higher value
Method in brief: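 Inhibition relative to vehicle-treated yeast is reported. Cells: strain with genetic alteration in cell-cycle control, grown with compound.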

[10] = NCI Yeast Anticancer Drug Screen. Data for the cln2 rad14 strain (AID 165);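 note: 0% = growth equal to vehicle treated cultures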; conditions: S. cerevisiae cln2 rad14 strain, stronger effect = higher value
Method in brief: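 Each compound was tested on cln2 rad14 yeast. Inhibition of growth was calculated against vehicle-exposed controls.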

[11] = NCI Yeast Anticancer Drug Screen. Data for the bub3 strain (AID 167); conditions: S. cerevisiae bub3 mutant strain, stronger effect = higher value
Method in brief: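 Growth of a checkpoint-deficient yeast mutant is measured after compound exposure. Values represent inhibition relative to vehicle.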

[12] = at 5.0 µM (retest, dose inferred, filed as 0.5)
[13] = at 50.0 µM (retest, dose inferred, filed as 5.0)

Measured: growth inhibition

COc1ccc([N+]2=NC(c3ccc([N+](=O)[O-])cc3)=NN(c3ccccc3)C2)cc1
91% (active) and 63% (inactive): [7]; at 100.0 µM
93% (active) and 41% (inactive): [4]; at 100.0 µM
active: [1]; at 100.0 µM 91% | [2]; at 100.0 µM 94% and 89% | [5]; at 50.0 µM 78.3% and 73.8% | [5]; at 100.0 µM 90% and 88% | [6]; at 50.0 µM 75.2% and 70.8% | [9]; at 100.0 µM 90% and 70% | [11]; [13] 84% and 88% | [11]; at 50.0 µM 90.5% and 91.4%
82% (active) and 58% (inactive): [3]; at 100.0 µM
inactive: [1]; at 1.2 µM -3% and -1% | [1]; at 3.7 µM -1% and 1% | [1]; at 11.0 µM 1% and 2% | [1]; at 33.0 µM 37% and 12% | [2]; at 1.2 µM 1% | [2]; at 3.7 µM 0% | [2]; at 11.0 µM -3% and -5% | [2]; at 33.0 µM 1% and -2% | [3]; at 1.2 µM -10% and -9% | [3]; at 3.7 µM -4% and -5% | [3]; at 11.0 µM 3% and 4% | [3]; at 33.0 µM 32% and 9% | [4]; at 1.2 µM -1% | [4]; at 3.7 µM -2% and -6% | [4]; at 11.0 µM -1% and 2% | [4]; at 33.0 µM 43% and -6% | [5]; at 1.2 µM -6% and -5% | [5]; at 3.7 µM -16% | [5]; [12] 8% and 7% | [5]; at 11.0 µM -17% and -13% | [5]; at 33.0 µM 34% and 11% | [5]; [13] 52% and 31% | [6]; at 1.2 µM -5% and -1% | [6]; at 3.7 µM -5% and -2% | [6]; [12] -10% and -3% | [6]; at 11.0 µM -5% and 1% | [6]; at 33.0 µM 6% and 5% | [6]; [13] 21% and 4% | [7]; at 1.2 µM 2% | [7]; at 3.7 µM 1% | [7]; at 11.0 µM 4% and 2% | [7]; at 33.0 µM 14% and 9% | [8]; [12] 2% and -1% | [8]; [13] 22% and 50% | [9]; at 1.2 µM 0% and 5% | [9]; at 3.7 µM -3% and 0% | [9]; at 11.0 µM -7% and 4% | [9]; at 33.0 µM 21% and 9% | [10]; [12] 5% and -13% | [10]; [13] 48% and 43% | [10]; at 50.0 µM 51% and 38.8% | [11]; at 1.2 µM 5% and 1% | [11]; at 3.7 µM 17% and 4% | [11]; [12] 15% and 17% | [11]; at 11.0 µM 17% and 9% | [11]; at 33.0 µM 35% and 5%
78.8% (active) and 63.6% (inactive): [8]; at 50.0 µM
92% (active) and 50% (inactive): [6]; at 100.0 µM
90% (active) and 56% (inactive): [11]; at 100.0 µM

Source: PubChem BioAssay (NCI)
